Drawing on PubChem BioAssay (EPA / NIEHS), this text covers outcome and AC50 for 17 compounds.

The target in assay [1] is human Peroxisome Proliferator-activated Receptor alpha (PPARa), PPARA (gene 5465) (UniProt Q07869). Description: ATG_PPARa_TRANS: Attagene TRANS-FACTORIAL HepG2 Assay for human Peroxisome Proliferator-activated Receptor alpha (PPARa) (AID 2283001).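 For AC50: potency for gain of reporter signal over DMSO so agonist or activator.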 An outline of the steps:
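Cells (HepG2) are transfected with multiple reporter transcription units, exposed to chemical for 24 h, then total RNA is reverse-transcribed and amplified. Labelled products are quantified by capillary electrophoresis; induction is referenced to DMSO.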

Assay [2] addresses Peroxisome proliferator-activated receptor gamma (Homo sapiens) (UniProt P37231). The experiment in a line: ATG_PPARg_TRANS: Attagene TRANS-FACTORIAL HepG2 Assay for human Peroxisome Proliferator-activated Receptor-gamma (PPARg) (AID 2283007). In a few lines:
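Chimeric NR-Gal4 transactivation is measured in transiently transfected HepG2 cells by reporter mRNA induction at 24 h. Detection uses RT-PCR with fluorescent labelling and capillary electrophoresis; DMSO defines baseline.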

Assay [3] concerns the target Nuclear receptor subfamily 1 group I member 2 (Homo sapiens) (UniProt O75469). The experiment in a line: ATG_PXR_TRANS: Attagene TRANS-FACTORIAL HepG2 Assay for human Pregnane X Receptor (PXR) (AID 2283008). An outline of the steps: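 Trans-factorial format: exogenous NR-Gal4 fusion activity, not endogenous factor, in transfected human HepG2 liver cells. After 24 h dosing, RNA isolated, reverse-transcribed, amplified and resolved by capillary electrophoresis; induction scored versus DMSO.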

In assay [4] the target is human Peroxisome Proliferator-activated Receptor delta (PPARd), PPARD (gene 5467) (UniProt Q03181). The experiment in a line: ATG_PPARd_TRANS: Attagene TRANS-FACTORIAL HepG2 Assay for human Peroxisome Proliferator-activated Receptor delta (PPARd) (AID 2283002). An outline of the steps: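 Multiplexed trans-activation format: HepG2 liver cells expressing exogenous NR-Gal4 chimeras and GAL4-UAS reporters were exposed for 24 h. Reporter mRNA was detected by RT-PCR with capillary electrophoresis fluorescence; activity fitted as gain of signal relative to DMSO.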
Sequence of human Peroxisome Proliferator-activated Receptor delta (PPARd), PPARD (gene 5467) (Q03181 whole entry, looked up, the tested form may be a part): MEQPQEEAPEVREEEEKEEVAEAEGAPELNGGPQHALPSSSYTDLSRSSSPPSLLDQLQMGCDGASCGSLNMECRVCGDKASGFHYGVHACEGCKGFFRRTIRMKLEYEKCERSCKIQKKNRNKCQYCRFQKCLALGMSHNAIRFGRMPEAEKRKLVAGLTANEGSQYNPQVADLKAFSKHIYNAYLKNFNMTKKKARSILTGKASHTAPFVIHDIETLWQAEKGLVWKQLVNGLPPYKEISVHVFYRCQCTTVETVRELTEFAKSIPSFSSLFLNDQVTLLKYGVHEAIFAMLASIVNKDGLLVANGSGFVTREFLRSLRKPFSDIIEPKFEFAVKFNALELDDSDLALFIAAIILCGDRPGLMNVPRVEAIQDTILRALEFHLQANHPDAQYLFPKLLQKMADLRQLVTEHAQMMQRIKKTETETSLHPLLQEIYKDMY

The target of assay [5] is human Retinoic Acid Receptor beta (RARb), RARB (gene 5915) (UniProt P10826). Description: ATG_RARb_TRANS: Attagene TRANS-FACTORIAL HepG2 Assay for human Retinoic Acid Receptor beta (AID 2283004). In a few lines:
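HepG2 cells transiently transfected with multiplexed GAL4-UAS reporter units expressing chimeric NR–Gal4 fusions; 24 h compound exposure. Reporter mRNA quantified by RT-PCR, 6-FAM labelling, HpaI digestion and capillary electrophoresis; gain-of-signal fitted against DMSO baseline.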

For assay [6], the target named is Retinoic acid receptor alpha (Homo sapiens) (UniProt P10276). The experiment in a line: ATG_RARa_TRANS: Attagene TRANS-FACTORIAL HepG2 Assay for human Retinoic Acid Receptor alpha (RARa) (AID 2283005). An outline of the steps:
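HepG2 cells transiently transfected with multiple reporter units expressing chimeric RARα-GAL4 fusion, with GAL4-UAS-driven reporters. After 24 h compound exposure, reporter mRNA induction quantified by RT-PCR and capillary electrophoresis with fluorescent labeling; gain-of-signal fitted relative to DMSO control.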

In assay [7] the target is human Retinoic Acid Receptor gamma (RARg), RARG (gene 5916) (UniProt P13631). The experiment in a line: ATG_RARg_TRANS: Attagene TRANS-FACTORIAL HepG2 Assay for human Retinoic Acid Receptor gamma (RARg) (AID 2283009). An outline of the steps:
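TRANS format measured activity of exogenous NR-GAL4 fusion (RARg) in transfected HepG2 liver cells after 24 h dosing. Induced reporter RNA was detected by RT-PCR/capillary electrophoresis fluorescence, analysed in the positive direction against DMSO.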

Inconclusive results are not listed. Active and inactive are the calls of the source. Rule for the calls: active = hit-call score of the fitted dose curve at least 0.9, where 1 is the maximum; inconclusive = response in the unintended direction; inactive = score below 0.9.

Sequence of human Retinoic Acid Receptor beta (RARb), RARB (gene 5915) (P10826 whole entry, looked up, the tested form may be a part): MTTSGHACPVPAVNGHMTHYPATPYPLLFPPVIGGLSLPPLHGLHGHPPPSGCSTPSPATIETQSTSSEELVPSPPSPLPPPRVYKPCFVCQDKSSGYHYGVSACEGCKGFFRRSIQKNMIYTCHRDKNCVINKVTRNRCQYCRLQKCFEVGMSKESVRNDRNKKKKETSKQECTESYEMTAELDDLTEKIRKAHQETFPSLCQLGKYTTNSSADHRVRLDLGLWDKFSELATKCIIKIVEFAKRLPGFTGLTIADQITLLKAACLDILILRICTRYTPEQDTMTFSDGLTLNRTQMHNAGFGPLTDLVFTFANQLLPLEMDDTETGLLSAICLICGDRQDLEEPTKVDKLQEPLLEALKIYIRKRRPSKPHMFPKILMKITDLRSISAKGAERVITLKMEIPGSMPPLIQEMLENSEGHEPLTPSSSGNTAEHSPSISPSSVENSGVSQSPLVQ
Sequence of Retinoic acid receptor alpha (Homo sapiens) (P10276 whole entry, looked up, the tested form may be a part): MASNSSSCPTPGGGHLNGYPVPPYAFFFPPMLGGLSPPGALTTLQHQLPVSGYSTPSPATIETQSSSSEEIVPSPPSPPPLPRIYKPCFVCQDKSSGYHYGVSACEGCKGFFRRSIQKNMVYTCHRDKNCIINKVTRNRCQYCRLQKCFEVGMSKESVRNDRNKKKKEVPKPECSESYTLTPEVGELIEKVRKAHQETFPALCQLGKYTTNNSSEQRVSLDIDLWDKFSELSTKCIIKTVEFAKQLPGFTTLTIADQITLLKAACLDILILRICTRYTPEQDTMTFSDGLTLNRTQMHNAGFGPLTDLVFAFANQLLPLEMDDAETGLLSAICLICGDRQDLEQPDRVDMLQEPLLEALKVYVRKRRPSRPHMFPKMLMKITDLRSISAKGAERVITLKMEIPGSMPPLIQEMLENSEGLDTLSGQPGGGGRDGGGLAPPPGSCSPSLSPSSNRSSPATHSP
Sequence of Peroxisome proliferator-activated receptor gamma (Homo sapiens) (P37231 whole entry, looked up, the tested form may be a part): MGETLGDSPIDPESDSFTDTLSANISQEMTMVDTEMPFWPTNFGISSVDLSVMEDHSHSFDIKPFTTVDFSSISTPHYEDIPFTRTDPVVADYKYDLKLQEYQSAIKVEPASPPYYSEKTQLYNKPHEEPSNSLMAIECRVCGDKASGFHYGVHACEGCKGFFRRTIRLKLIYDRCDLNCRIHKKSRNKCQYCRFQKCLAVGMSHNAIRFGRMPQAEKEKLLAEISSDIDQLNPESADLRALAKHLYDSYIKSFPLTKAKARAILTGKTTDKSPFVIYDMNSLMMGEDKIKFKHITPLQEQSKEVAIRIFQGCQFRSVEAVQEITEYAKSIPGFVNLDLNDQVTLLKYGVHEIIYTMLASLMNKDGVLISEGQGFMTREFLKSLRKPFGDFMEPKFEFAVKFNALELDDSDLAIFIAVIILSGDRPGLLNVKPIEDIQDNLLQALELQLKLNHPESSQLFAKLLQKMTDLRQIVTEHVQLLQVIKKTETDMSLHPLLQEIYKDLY
Sequence of human Peroxisome Proliferator-activated Receptor alpha (PPARa), PPARA (gene 5465) (Q07869 whole entry, looked up): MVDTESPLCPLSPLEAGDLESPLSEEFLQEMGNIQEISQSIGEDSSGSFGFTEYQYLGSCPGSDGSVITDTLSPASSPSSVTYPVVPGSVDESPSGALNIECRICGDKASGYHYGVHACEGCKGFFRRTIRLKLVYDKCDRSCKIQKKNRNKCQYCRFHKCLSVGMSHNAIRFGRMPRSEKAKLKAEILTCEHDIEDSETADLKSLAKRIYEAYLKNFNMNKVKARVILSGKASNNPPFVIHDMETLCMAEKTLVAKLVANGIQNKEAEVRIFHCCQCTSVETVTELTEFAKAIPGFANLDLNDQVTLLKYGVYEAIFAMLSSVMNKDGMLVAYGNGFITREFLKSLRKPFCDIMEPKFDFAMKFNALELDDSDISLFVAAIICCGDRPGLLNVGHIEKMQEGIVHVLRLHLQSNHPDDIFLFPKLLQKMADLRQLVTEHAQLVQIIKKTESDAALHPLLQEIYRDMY
Sequence of human Retinoic Acid Receptor gamma (RARg), RARG (gene 5916) (P13631 whole entry, looked up, the tested form may be a part): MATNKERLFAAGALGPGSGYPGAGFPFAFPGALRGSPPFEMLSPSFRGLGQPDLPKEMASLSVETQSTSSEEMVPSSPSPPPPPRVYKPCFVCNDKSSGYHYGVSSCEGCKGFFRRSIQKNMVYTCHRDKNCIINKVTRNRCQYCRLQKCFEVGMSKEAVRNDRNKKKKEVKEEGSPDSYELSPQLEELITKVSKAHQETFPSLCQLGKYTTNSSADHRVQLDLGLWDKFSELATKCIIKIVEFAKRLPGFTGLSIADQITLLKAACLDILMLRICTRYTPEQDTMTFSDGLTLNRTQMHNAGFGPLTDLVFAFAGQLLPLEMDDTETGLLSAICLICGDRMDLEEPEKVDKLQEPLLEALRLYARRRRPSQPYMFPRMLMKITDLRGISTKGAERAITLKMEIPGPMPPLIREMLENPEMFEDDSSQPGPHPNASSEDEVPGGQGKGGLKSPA
Sequence of Nuclear receptor subfamily 1 group I member 2 (Homo sapiens) (O75469 whole entry, looked up, the tested form may be a part): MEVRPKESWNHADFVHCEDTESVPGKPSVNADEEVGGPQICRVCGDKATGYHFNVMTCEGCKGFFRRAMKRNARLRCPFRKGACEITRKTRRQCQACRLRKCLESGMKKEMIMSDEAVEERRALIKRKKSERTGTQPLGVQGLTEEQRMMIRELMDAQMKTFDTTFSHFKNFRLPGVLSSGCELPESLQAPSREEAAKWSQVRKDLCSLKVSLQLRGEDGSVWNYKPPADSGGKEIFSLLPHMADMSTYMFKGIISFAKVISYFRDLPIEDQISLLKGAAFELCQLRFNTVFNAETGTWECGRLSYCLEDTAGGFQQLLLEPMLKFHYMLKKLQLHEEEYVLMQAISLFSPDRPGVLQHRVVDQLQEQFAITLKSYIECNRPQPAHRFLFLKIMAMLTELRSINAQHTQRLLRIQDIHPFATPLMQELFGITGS

For the compound `CCCCOCCOC(=O)COc1ccc(Cl)cc1Cl`, the compound was classed as inactive in assay [1] and in assay [2].
As a reminder, the AC50 is the concentration giving half of the maximal activity seen. For the compound `CC(CC=O)CC(C)(C)C` (stereo not given), the compound was classed as inactive in assay [1] and in assay [2]. In addition, the AC50 in assay [3] is 7.15 µM (active).
For `O=C(O[C@@H]1Cc2c(O)cc(O)cc2O[C@@H]1c1cc(O)c(O)c(O)c1)c1cc(O)c(O)c(O)c1`, the call in assay [1], in assay [2] and in assay [3] was inactive.
Regarding `CC(C)(O)Cc1ccccc1`, the compound was called inactive in assay [4], in assay [5], in assay [6] and in assay [3].
As to `CCCCC(C=O)CC` (stereo not given), the call in assay [1], in assay [2] and in assay [3] was inactive.
`N#CC1(N)CCCCC1`: the outcome in assay [1], in assay [2] and in assay [7] was inactive.
Regarding `CCCc1ccc(O)c(OC)c1`, the compound was classed as inactive in assay [1] and in assay [3]. The concentration at half-maximal activity (AC50) in assay [2] is 57.2 µM (active).
On to `CCCCCCCCCCCCCCCCCCOS(=O)(=O)O`, for which the AC50 in assay [1] was 27.4 µM (active); in assay [2], 8.35 µM (active). Besides, the call in assay [3] was inactive.
On to `C=CC(C)(O)CC/C=C(\C)CC` (stereo not given), for which the compound was classed as inactive in assay [4], in assay [5], in assay [6], in assay [2] and in assay [7]. For the same compound, the AC50 in assay [3] was 6.12 µM (active).
As to `O=C(O)CC(C(=O)O)S(=O)(=O)O` (stereo not given), the call in assay [1] and in assay [3] was inactive.
Turning to `C=C(C)C(=O)OCCOC(=O)C(=C)C`, the result in assay [4], in assay [5], in assay [6], in assay [3] and in assay [7] was inactive. Besides, the concentration at half-maximal activity (AC50) in assay [2] is 62.2 µM (active).
Consider `C=CCCCCCCCCOC(C)=O`, for which the compound was classed as inactive in assay [1], in assay [2] and in assay [3].
Consider `C=CC(C)(CCC=C(C)C)OC(=O)C=Cc1ccccc1` (stereo not given), for which, in assay [1], the result was inactive. Moreover, the concentration at half-maximal activity (AC50) in assay [2] was 4.97 µM (active); in assay [3], 2.75 µM (active).
Turning to `CCCCCCCCCCCCc1ccc(O)cc1`, the call in assay [1] and in assay [2] was inactive. Further, the AC50 in assay [3] was 3 µM (active).
Consider `CC12CCC(CC1)C(C)(C)O2`, for which the result in assay [4] and in assay [5] was inactive.
Consider `C=C(C)OC(C)=O`, for which the result in assay [1], in assay [3] and in assay [7] was inactive.
As for `CO[Si](CCCS)(OC)OC`, the result in assay [1], in assay [2] and in assay [3] was inactive.
